Data on six molecules can be found in PubChem BioAssay (NCATS).

Inconclusive results are not listed. The source made the active and inactive calls. The call rests on the fitted dose curve; in most records, active means well fitted curve in the direction sought with a large enough effect; inconclusive means small, poorly fitted or top-dose-only effect, or another doubt; inactive means no such curve, though single readings can be large; an effect the other way counts as inactive or inconclusive.

The nature of test [1]: Quantitative High-Throughput drug screen in 47 multiple myeloma cell lines against the NCATS MIPE library collection: JIM3_ECACC cell viability assay (AID 1918963; further: nearly all actives have a fitted effect of over 35% in size; further: potency means the concentration at half of the fitted maximal effect). The procedure, abridged: (§1)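 Viability readout: CellTiter-Glo luminescence following 5 min room-temperature incubation with reagent. Prior exposure: 48 h, 37C, humidified 5% CO2, 500 cells per well.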
The nature of test [2]: Quantitative High-Throughput drug screen in 47 multiple myeloma cell lines against the NCATS MIPE library collection: JIM1_ECACC cell viability assay (AID 1918964; further: potency means the concentration at half of the fitted maximal effect). The procedure, abridged: (§2)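 Primary qHTS used for cherry-picking: cells at 500/well, library compounds for 48 h (37C, 5% CO2), luminescent ATP assay.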
Test [3] can be described thus: Quantitative High-Throughput drug screen in 47 multiple myeloma cell lines against the NCATS MIPE library collection: INA6_PLB cell viability assay (AID 1918965; further: nearly all actives have a fitted effect of over 55% in size; further: potency means the concentration at half of the fitted maximal effect). The gist of the method:
(§3)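 Approved and investigational drugs from MIPE 4.0 were added by pin tool to 500 cells per well. After 48 hours at 37C, ATP-based CellTiter-Glo luminescence indicated remaining viability.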

Test [4] in a line: Quantitative High-Throughput drug screen in 47 multiple myeloma cell lines against the NCATS MIPE library collection: JJN3_DSMZ cell viability assay (AID 1918966; further: nearly all actives have a fitted effect of over 50% in size; further: potency means the concentration at half of the fitted maximal effect). The gist of the method: as §2
Test [5] is described as follows: Quantitative High-Throughput drug screen in 47 multiple myeloma cell lines against the NCATS MIPE library collection: H1112_PLB cell viability assay (AID 1918967; further: nearly all actives have a fitted effect of over 30% in size; further: potency means the concentration at half of the fitted maximal effect). The procedure, abridged: as §2
The nature of test [6]: Quantitative High-Throughput drug screen in 47 multiple myeloma cell lines against the NCATS MIPE library collection: Karpas25_ECACC cell viability assay (AID 1918968; further: nearly all actives have a fitted effect of over 35% in size; further: potency means the concentration at half of the fitted maximal effect). The gist of the method: as §2
The nature of test [7]: Quantitative High-Throughput drug screen in 47 multiple myeloma cell lines against the NCATS MIPE library collection: KMS12BM_JCRB cell viability assay (AID 1918971). Further: potency means the concentration at half of the fitted maximal effect; nearly all actives have a fitted effect of over 35% in size. The gist of the method: (§4)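 Steps: seed 500 cells per well; pin-transfer MIPE 4.0 library; incubate 48 h at 37C, 5% CO2, humidified; add CellTiter-Glo, 5 min room temperature; read luminescence.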
A short description of test [8]: Quantitative High-Throughput drug screen in 47 multiple myeloma cell lines against the NCATS MIPE library collection: KMS12PE_JCRB cell viability assay (AID 1918972). Further: potency means the concentration at half of the fitted maximal effect; nearly all actives have a fitted effect of over 30% in size. The procedure, abridged:
as §3

Test [9] in a line: Quantitative High-Throughput drug screen in 47 multiple myeloma cell lines against the NCATS MIPE library collection: KMS26_JCRB cell viability assay (AID 1918975). Further: nearly all actives have a fitted effect of over 45% in size. Further: potency means the concentration at half of the fitted maximal effect. The procedure, abridged:
as §4

The nature of test [10]: Quantitative High-Throughput drug screen in 47 multiple myeloma cell lines against the NCATS MIPE library collection: MMM1_PLB cell viability assay (AID 1918976). Further: potency means the concentration at half of the fitted maximal effect; nearly all actives have a fitted effect of over 35% in size. The gist of the method: (§5)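 MIPE 4.0 approved/investigational drugs; 500 cells/well; 48 h 37 °C humidified 5% CO2; CTG luminescence readout; DMSO = 100%, media = 0% viability.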
A short description of test [11]: Quantitative High-Throughput drug screen in 47 multiple myeloma cell lines against the NCATS MIPE library collection: MOLP8_DSMZ cell viability assay (AID 1918977). Further: nearly all actives have a fitted effect of over 45% in size. Further: potency means the concentration at half of the fitted maximal effect. The procedure, abridged:
as §5

A short description of test [12]: Quantitative High-Throughput drug screen in 47 multiple myeloma cell lines against the NCATS MIPE library collection: NCIH929_DSMZ cell viability assay (AID 1918978). Further: nearly all actives have a fitted effect of over 35% in size. Further: potency means the concentration at half of the fitted maximal effect. The procedure, abridged:
as §5

A short description of test [13]: Quantitative High-Throughput drug screen in 47 multiple myeloma cell lines against the NCATS MIPE library collection: MM1S_ATCC cell viability assay (AID 1918980). Further: nearly all actives have a fitted effect of over 45% in size. Further: potency means the concentration at half of the fitted maximal effect. The gist of the method: as §5
Test [14] can be described thus: Quantitative High-Throughput drug screen in 47 multiple myeloma cell lines against the NCATS MIPE library collection: MM1R_ATCC cell viability assay (AID 1918981). Further: nearly all actives have a fitted effect of over 35% in size. Further: potency means the concentration at half of the fitted maximal effect. The gist of the method:
as §5

Test [15] in a line: Quantitative High-Throughput drug screen in 47 multiple myeloma cell lines against the NCATS MIPE library collection: KMS27_JCRB cell viability assay (AID 1918970). Further: nearly all actives have a fitted effect of over 30% in size. Further: potency means the concentration at half of the fitted maximal effect. The settings on record: KMS27 myeloma cells, CellTiter-Glo ATP viability, 48 h; viability (% of DMSO): at 45.8 µM (top of the series). The gist of the method:
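CellTiter-Glo luminescence after 48 h drug exposure at 37 °C; 500 cells/well, 1536-well format, pin-tool compound addition; DMSO = 100%, media-only = 0% viability.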

Test [16] is described as follows: Quantitative High-Throughput drug screen in 47 multiple myeloma cell lines against the NCATS MIPE library collection: OCIMY1_PLB cell viability assay (AID 1918979). Further: nearly all actives have a fitted effect of over 35% in size. The procedure, abridged:
as §5

A short description of test [17]: Quantitative High-Throughput drug screen in 47 multiple myeloma cell lines against the NCATS MIPE library collection: KMS20_JCRB cell viability assay (AID 1918973). Further: nearly all actives have a fitted effect of over 45% in size. The procedure, abridged: as §2
Test [18] is described as follows: Quantitative High-Throughput drug screen in 47 multiple myeloma cell lines against the NCATS MIPE library collection: KHM11_PLB cell viability assay (AID 1918962). Further: nearly all actives have a fitted effect of over 35% in size. The procedure, abridged: as §1

In the case of `N#Cc1ccc(COC[C@H]2O[C@@H](n3c(NCc4ccc(Cl)c(Cl)c4)nc4c(N)ncnc43)[C@@H](O)[C@@H]2O)cc1`, the Potency in test [1] was 14.8 µM (active); in [2] it was 3.72 µM (active); in [3] it was 7.43 µM (active); in test [4] it was 0.469 µM (active); in test [5] it was 7.43 µM (active); in test [6], 23.5 µM (active). Also, the Potency in [7] was 5.9 µM (active); in test [8], 3.72 µM (active); in test [9], 2.35 µM (active); in test [10], 4.69 µM (active); in [11] it was 16.6 µM (active); in test [12] it was 20.9 µM (active). Also, the Potency in test [13] was 18.7 µM (active); in [14], 3.72 µM (active).

For the molecule `N#Cc1c(NC(=O)c2cccc3ccccc23)sc2c1CCCC2`, the Potency in test [1] is 0.209 µM (active); in test [2] it was 0.187 µM (active); in test [3], 0.296 µM (active); in [4] it was 2.64 µM (active); in test [5] it was 0.418 µM (active); in test [6] it was 0.743 µM (active). In addition, the Potency was 0.0209 µM (active) in [15]; 0.526 µM (active) in test [7]; 0.332 µM (active) in [8]; 3.32 µM (active) in test [9]; 5.26 µM (active) in test [10]; 2.35 µM (active) in test [12]. The results for the Potency in [13] and in test [14] were 1.05 µM (active) and 0.743 µM (active), respectively.

Consider `C=C(C)[C@@H]1CC[C@]2(C(=O)O)CC[C@]3(C)[C@H](CC[C@@H]4[C@@]5(C)CC[C@H](O)C(C)(C)[C@@H]5CC[C@]43C)[C@@H]12`, for which the Potency result in test [1], in test [2], in [3], in test [5], in test [15] and in test [9] was “inactive” in each case. Besides, the Potency result in test [11], in test [12], in [16], in [13] and in test [14] was “inactive” in each case. Besides, the Potency in test [8] was 0.0372 µM (active).

For the molecule `N=c1ccn2c(n1)O[C@H]1[C@@H](O)[C@@H](CO)O[C@H]12`, the Potency result in test [1], in test [2], in [4], in test [9] and in test [16] was “inactive” in each case. For the same molecule, the Potency in test [3] was 4.18 µM (active); in test [15] it was 5.9 µM (active); in [7], 0.059 µM (active); in test [8] it was 11.8 µM (active); in test [12] it was 16.6 µM (active); in test [13], 2.64 µM (active).

As for `CC(C)(O)[C@H]1CC[C@@](C)([C@H]2[C@@H](O)C[C@@]3(C)[C@@H]4C[C@H](O[C@@H]5O[C@H](CO)[C@@H](O)[C@H](O)[C@@H]5O)[C@H]5C(C)(C)[C@@H](O[C@@H]6OC[C@@H](O)[C@H](O)[C@@H]6O)CC[C@@]56C[C@@]46CC[C@]23C)O1`, the Potency entry in [1], in [2], in test [3], in test [6], in test [17] and in [9] was “inactive” each time. Also, the Potency result in [11], in [12], in [16] and in test [14] was “inactive” in each case. In test [4], the Potency was 0.418 µM (active).

For the molecule `CC(=O)O[C@]1(C(C)=O)CC[C@H]2[C@@H]3C=C(C)C4=CC(=O)CC[C@]4(C)[C@@H]3CC[C@@]21C`, the Potency entry in test [18], in test [9] and in test [16] was “inactive” throughout. Besides, the Potency is 10.5 µM (active) in test [2]; 8.33 µM (active) in [6]; 9.35 µM (active) in test [15]; 9.35 µM (active) in [7]; 11.8 µM (active) in test [8]; 18.7 µM (active) in test [10]. Moreover, the Potency was 7.43 µM (active) in test [12], 2.35 µM (active) in test [13] and 11.8 µM (active) in [14].
